Laboratory results as given in PubChem BioAssay (NCATS).
Inconclusive results are not listed. The source made the active and inactive calls. The call rests on the fitted dose curve; in most records, active means well fitted inhibition curve with a large enough effect; inconclusive means small, poorly fitted or top-dose-only effect; inactive means flat fitted curve, though single readings scatter.

Columns and labels:
Assay in all cases: Cytotoxic Profiling of Annotated Libraries Using Quantitative High-Throughput Screening (AID 1296008); further: nearly all actives have a fitted effect of over 60% in size
Conditions in all cases: Five cell lines viability, CellTiter-Glo ATP luminescence, 48-72 h; max response: hits give low values
[1] = test system: CRL-7250
How it was run: (§1)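 Cytotoxicity was measured as CellTiter-Glo ATP luminescence, read after 10 min at room temperature. Compound treatment of the cells lasted 48 or 72 hr at 37 degrees Celsius in a qHTS format.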

[2] = test system: HEK293
How it was run: as §1

[3] = test system: HaCat
How it was run: as §1

[4] = test system: KB-3-1
How it was run: as §1

[5] = test system: NIH3T3
How it was run: as §1
On the % scale 0 is the no-effect control and ±100 the full control effect; potency means the concentration at half of the fitted maximal effect.

Cc1c(Cc2ccc3ccccc3n2)c2cc(F)ccc2n1CC(=O)O
inactive: max response [1] -9.45% | max response [2] 0.378% | outcome [3] | max response [4] 7.66% | outcome [5]

C=C(C)[C@@H]1CC[C@]2(C(=O)O)CC[C@]3(C)C(CCC4[C@]5(C)C(CC[C@]43C)C(C)(C)[C@@H](O)[C@@H]5C(=O)O)C12 (stereo not given in full)
inactive: outcome [1] | max response [2] -0.322% | outcome [3] | outcome [4] | outcome [5]

COc1ccc(C2C(C(=O)O)C(C(=O)O)C2c2ccc(OC)cc2O[C@@H]2O[C@H](CO)[C@@H](O)[C@H](O)[C@H]2O)c(O[C@@H]2O[C@H](CO)[C@@H](O)[C@H](O)[C@H]2O)c1 (stereo not given in full)
inactive: max response [1] -9.53% | max response [2] -17.5% | max response [3] 0.767% | max response [4] -1.86% | outcome [5]

CC[C@H](NC(=O)c1c(O)c(-c2ccccc2)nc2ccccc12)c1ccccc1
inactive: outcome [1] | max response [2] -9.53% | outcome [3] | max response [4] -1.35% | outcome [5]

COc1ccc2[nH]c(S(=O)Cc3ncc(C)c(OC)c3C)nc2c1 (stereo not given)
inactive: max response [1] -15.2% | max response [2] 3.04% | outcome [3] | max response [4] 6.01% | outcome [5]

CC1OC(OC2C(OC(=O)[C@]34CCC(C)(C)C[C@H]3C3=CCC5[C@@]6(C)CC[C@H](OC7OC(C(=O)O)C(O)C(O)C7O)C(C)(C)C6CC[C@@]5(C)[C@]3(C)CC4O)OC(CO)C2O)C(O)C(O)C1OC1OCC(O)C(O)C1O (stereo not given in full)
inactive: max response [1] 0.472% | max response [2] -8.42% | outcome [3] | max response [4] 8.03% | max response [5] -0.0675%

C=C1CCC2C(C)(C)CC(O)CC2(C)C1CCC(C)CCOC(=O)CCC(=O)O (stereo not given)
inactive: max response [1] -28.7% | max response [2] -12.9% | max response [3] -1.5% | max response [4] -6.16% | outcome [5]

CC(=O)OCC1OC(O[C@H]2CC[C@]34C[C@]35CC(O)[C@]3(C)[C@@H]([C@H](C)CC/C=C(\C)C(=O)O)C(O)C[C@@]3(C)C5CC[C@H]4C2(C)C)C(O)C(O)C1OC1OCC(O)C(O)C1O (stereo not given in full)
inactive: max response [1] -0.106% | max response [2] -3.14% | max response [3] 2.3% | max response [4] 7.5% | outcome [5]

OC[C@@]1(O)CO[C@H](OC[C@H]2O[C@@H](OC(CCCCc3ccc(O)cc3)CCc3ccc(O)cc3)[C@H](O)[C@@H](O)[C@@H]2O)[C@@H]1O (stereo not given in full)
inactive: max response [1] -9.7% | max response [2] -4.6% | outcome [3] | max response [4] 9.32% | outcome [5]

CC1=C2CC3C(CCC3(C)O)C(C)(O)CC2OC1=O (stereo not given)
inactive: max response [1] -2.15% | outcome [2] | max response [3] 3.12% | max response [4] 6.46% | max response [5] -16.4%

CC(=O)c1c(C)cccc1O[C@@H]1O[C@H](CO)[C@@H](O)[C@H](O)[C@H]1O
inactive: max response [1] 1.88% | max response [2] -3.42% | outcome [3] | max response [4] 7.75% | outcome [5]

CC(C)c1c(NC(=O)Nc2ccc(Cl)cc2)c(=O)n(-c2ccccc2)n1C
inactive: max response [1] -6% | max response [2] -5.54% | outcome [3] | max response [4] -6.5% | max response [5] -1.6%

C/C(=C\CC/C(C)=C/CC[C@]1(C)CCc2cc(O)cc(C)c2O1)CC/C=C(\C)C(=O)O
inactive: max response [1] 0.272% | max response [2] -1.65% | max response [3] 4.26% | max response [4] -3.09% | outcome [5]

O=C(O)CCc1c(C(=O)O)[nH]c2cc(Cl)cc(Cl)c12
inactive: max response [1] -1.79% | max response [2] -7.05% | outcome [3] | outcome [4] | outcome [5]

COc1cccc2c1c(O)c(C(=O)N(C)c1ccc(C(F)(F)F)cc1)c(=O)n2C
inactive: max response [1] -1.12% | max response [2] 3.79% | outcome [3] | max response [4] 0.95% | max response [5] 2.51%

O=C(/C=C/c1ccc(O)cc1)OCC1OC(O)C(OC2OC(CO)C(O)C(O)C2O)C(O)C1O (stereo not given)
inactive: outcome [1] | max response [2] -3.95% | outcome [3] | max response [4] 8.27% | max response [5] 3.74%

C=C(C)[C@@H]1CC[C@]2(C(=O)O)CC[C@]3(C)[C@H](CCC4[C@@]5(C)CCC(=O)C(C)(C)C5C(O)C[C@]43C)C12 (stereo not given in full)
inactive: max response [1] -6.3% | outcome [3] | max response [4] -20.6% | max response [5] -1.28%
active: Potency [2] 4.47 µM

O=C(O)CC/C=C\C[C@H]1CO[C@@H](c2ccccc2Cl)O[C@H]1c1ccccc1O
inactive: max response [1] 3.51% | max response [2] -2.35% | outcome [3] | max response [4] 3.23% | outcome [5]
